According to PubChem BioAssay AID1063 (University of Pittsburgh Molecular Library Screening Center, 2008):
About 18,000 (9%) of roughly 200,000 compounds were called active. No stated cut-off is given here; in the data, active means inhibition above about 50%; inactive means the rest. The list comes from a sample in which actives are over-represented; it also holds similar structures and randomly drawn compounds.

test: Leishmania major promastigote growth inhibition, primary screen (AID 1063); settings: Leishmania major promastigotes, resazurin fluorescence viability; at 10 µM; active compounds read high;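 further: promastigotes grown with compound for 44 hours at 28 °C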

Structure (SMILES)	inhibition
CC1(c2ccccc2)CC(C)(C)N(C(=O)c2cc([N+](=O)[O-])cc([N+](=O)[O-])c2)c2ccccc21 (configuration not stated)	99.6% (active)
COC(=O)C1=C(C)N(c2ccc(Br)cc2)C(=O)/C1=C\c1ccco1	24.7% (inactive)
COc1ccc(CCNC(=O)COC(=O)C2CCCCC2)cc1	-2.53% (inactive)
O=C(NCc1ccccc1Cl)C1CCCO1 (configuration not stated)	-3.01% (inactive)
FC(F)(F)c1cccc(Cc2noc(CN3CCC(N4CCCCC4)CC3)n2)c1	82.7% (active)
COc1ccc(CCNC(=O)Cn2c(=O)n(CC3CCCO3)c(=O)c3ccccc32)cc1OC (configuration not stated)	-4.82% (inactive)
Cn1c(=O)cc(OCC(=O)N2CCN(c3ccccc3F)CC2)c2ccccc21	-1.08% (inactive)
CCn1c(/C=C/c2ccc([N+](=O)[O-])o2)nc2ccccc2c1=O	100% (active)
CC(=O)Nc1ccc(S(=O)(=O)Nc2nc(-c3ccc(C(C)(C)C)cc3)cs2)cc1	6.97% (inactive)
CN(Cc1ccccn1)Cc1nc(-c2ccc(Cl)cc2)no1	-2.18% (inactive)
CC(=O)c1ccc(N=C2SCCCN2C(=O)C2CCCCC2)cc1	85.8% (active)
CCNC(=O)c1ccc(OCC(=O)Nc2ccc(F)cc2)c(OC)c1	0.66% (inactive)
CCc1nc2ccccc2c(C(=O)NCc2ccc(OC)cc2)c1C	-2.62% (inactive)
C/C(=N\NC(=S)NCc1ccccc1)C1CCCCC1	89.9% (active)
Cc1cc(C)cc(N(CC(=O)NCCSCc2ccco2)S(C)(=O)=O)c1	-4.83% (inactive)
COc1ccc(C(=O)Nc2ccc(CN3CCOCC3)cc2)cc1	0.71% (inactive)
CC(=O)c1ccc(NC(=O)N[C@@H](Cc2ccccc2)C(=O)O)cc1	-5.12% (inactive)
Cc1ccc(-c2nc(-c3cccnc3)sc2CC(=O)Nc2ccc(C)c(Cl)c2)cc1	78.2% (active)
Cc1ccc(NC(=O)C2(N3CCC3=O)CCCCC2)cc1	-5.4% (inactive)
Cc1cccc(C)c1OCC(O)CN1CCCCC1 (configuration not stated)	-0.13% (inactive)
O=C(C1CCN(S(=O)(=O)Cc2ccccc2)CC1)N1CCCc2ccccc21	24.6% (inactive)
O=C(CCCn1c(=O)c2sccc2n(CC(=O)NCC2CCCO2)c1=O)NCc1ccco1 (configuration not stated)	-8.29% (inactive)
Cc1ccc(C)c(NC(=O)CSc2nc3c(oc4ccccc43)c(=O)n2-c2ccccc2)c1	97.7% (active)

Structure (SMILES)	inhibition
CCCCN(CC(=O)NC(C)(C)C)C(=O)C(=O)Nc1ccc2c(c1)OCCO2	-6.64% (inactive)
CCN(c1ccc2c(c1)OCO2)S(=O)(=O)c1cc(Br)cc2c1N(C(=O)C1CC1)CC2	57% (active)
CC(C)C(=O)OCC(=O)Nc1ccc2c(c1)CCC2	-3.35% (inactive)
CCC(CC)NC(=O)/C=C/c1cccc([N+](=O)[O-])c1	44.7% (inactive)
CSc1ccccc1NC(=O)Cc1ccc(Br)cc1	53.5% (active)
CCN(CC)c1ccc2c(Nc3ccccc3)c(C=O)c(=O)oc2c1	-4.13% (inactive)
S=c1[nH]nc2c3c4c(sc3ncn12)CCCC4	72.6% (active)
CCOC(=O)COc1ccc(Cl)cc1C1NC(=O)NC(C)=C1C(C)=O (configuration not stated)	0.61% (inactive)
O=C(CCCN1C(=O)/C(=C/c2ccco2)SC1=S)Nc1ccccc1	10.2% (inactive)
CC(C)C(c1nnnn1C1CCCC1)N1CCN(c2ccccc2F)CC1 (configuration not stated)	33% (inactive)
O=C(NC(Cc1c[nH]c2ccccc12)C(=O)N/N=C/c1ccc(Br)cc1)c1cccs1 (configuration not stated)	65.6% (active)
CCOC(=O)c1sc(NC(=O)CSc2nc(O)c(Cc3ccccc3)c(=O)[nH]2)nc1C	-5.06% (inactive)
COc1cccc(C(=O)Nc2ccc(NC(=O)c3ccco3)cn2)c1	4.41% (inactive)
COCCn1c(C)cc(C(=O)CSc2ncnc3sc4c(c23)CCC4)c1C	-5.34% (inactive)
Cc1nn(CCOc2ccc(Br)cc2)c(C)c1[N+](=O)[O-]	-0.48% (inactive)
CCC(Oc1ccccc1)C(=O)NCc1cccnc1 (configuration not stated)	3.42% (inactive)
O=C(CCCNS(=O)(=O)c1cccc2nsnc12)NCCN1CCN(c2ccccc2F)CC1	-3.45% (inactive)
COCCNc1cc(NCCOC)c([N+](=O)[O-])cc1[N+](=O)[O-]	32.9% (inactive)
CC(/C=N/NC(=O)c1ccncc1)=C\c1ccco1	-2.49% (inactive)
COc1ccc(Br)cc1CN1CCN(C(=O)c2cccc(OC)c2OC)CC1	0.16% (inactive)
O=C(CCN1C(=O)C2C3C=CC(C3)C2C1=O)Oc1ccc2ccccc2c1 (configuration not stated)	24% (inactive)
O=C(CSc1nnc2ccc(-c3ccncc3)nn12)N1CCCCC1	20.4% (inactive)
Cc1cc(SCC(=O)c2ccccc2)nc(SCC(=O)c2ccccc2)n1	-2.75% (inactive)

Structure (SMILES)	inhibition
O=C(Nc1nnc(-c2ccco2)o1)c1ccc(S(=O)(=O)N2CCOCC2)cc1	3.15% (inactive)
CCc1nc(C)cn1S(=O)(=O)c1cc(OC)c(C)cc1C	67.1% (active)
CN(C(=O)COc1ccccc1)c1nnc(-c2ccncc2)s1	-4.81% (inactive)
Cc1cccc2c(=O)n3c(nc12)CCCCC3	-1.77% (inactive)
Cc1ccc(S(=O)(=O)N2CCOCC2)cc1NC(=O)CSc1nnc(N)s1	-4.64% (inactive)
CC(Nc1ccccc1)c1cccnc1 (configuration not stated)	12.1% (inactive)
OC(COc1ccccc1)Cn1cc(Br)cn1 (configuration not stated)	-7.06% (inactive)
Cc1ccc(OCc2n[nH]c(=S)n2-c2ccc(C)cc2)cc1	1.58% (inactive)
COc1ccc(NC(C)=O)cc1NC(=O)CN1CCN(c2ccccn2)CC1	-3.06% (inactive)
COc1cccc(C(O)Cc2nc3ccccc3n2C)c1OC (configuration not stated)	9.44% (inactive)
COc1ccc(C2CC(=O)Nc3sc(=N)c4c(N)c(C#N)c(N)nc4c32)cc1OC (configuration not stated)	-5.32% (inactive)
Cc1cc(C)cc(N(C(C)C(=O)Nc2c(C)n(C)n(-c3ccccc3)c2=O)S(C)(=O)=O)c1 (configuration not stated)	-3.81% (inactive)
NC(=O)C1CCN(C(=O)COc2cccc3cccnc23)CC1	-6.58% (inactive)
COc1ccccc1CNC(=O)c1ccc(SC)cc1OC	66.9% (active)
CN(C)c1ccnc(Nc2ccc(F)cc2)c1C#N	-2.28% (inactive)
Cc1cccc(S(=O)(=O)CC(=O)Nc2nc(-c3ccccc3)cs2)c1	98.6% (active)
O=C1CCCC2=C1C(c1cccs1)CC(=O)N2c1ccc(F)cc1 (configuration not stated)	4.07% (inactive)
CNCC(O)CN1CCN(c2ccccc2OC)CC1 (configuration not stated)	-6.68% (inactive)
O=S(=O)(NCCc1ccc(F)cc1)c1cccc2cccnc12	-0.53% (inactive)
CCN(CC)Cc1nc2sc(C)c(C)c2c(=O)[nH]1	-6.68% (inactive)
CN1CCN(CCC(=O)N/N=C/C=C2\N(C)c3ccccc3C2(C)C)CC1	4.61% (inactive)
Cc1ccc(C(=O)N2CCCCCC2)cc1Br	1.69% (inactive)
CCC(c1nnnn1C1CCCC1)N1CCN(C(=O)c2ccco2)CC1 (configuration not stated)	-6.05% (inactive)

Structure (SMILES)	inhibition
Cc1ccccc1-c1n[nH]c(=S)n1/N=C/c1ccc(-c2ccccc2Br)o1	23% (inactive)
CCOCC(=O)Nc1ncc(S(=O)(=O)c2ccc([N+](=O)[O-])cc2)s1	20.7% (inactive)
O=C(Nc1cccc(C(F)(F)F)c1)c1cnccn1	7.19% (inactive)
COC(=O)c1ccc(COC(=O)c2cnccn2)cc1	-1.35% (inactive)
CCN1CCN(c2ccc(NC(=O)c3cnccn3)cc2)CC1	-5.28% (inactive)
COC(=O)CNC(=O)c1ccccc1[N+](=O)[O-]	-1.1% (inactive)
CCOC(=O)N1CCN(Cc2nc(Cc3cccc(C(F)(F)F)c3)no2)CC1	4.8% (inactive)
O=C(CN1CCN(S(=O)(=O)c2ccc(F)cc2)CC1)Nc1ccccc1F	1.33% (inactive)
OCCC1CN(Cc2ccc3nsnc3c2)CCN1C1CCCCC1 (configuration not stated)	13.5% (inactive)
O=C(NCc1cccnc1)c1cccnc1Sc1ccc(Cl)cc1	84.6% (active)
Cc1ccsc1C1C(C#N)=C(N)OC2=C1C(=O)CC(C)(C)C2 (configuration not stated)	9.53% (inactive)
OCCC1CN(Cc2ccc(Oc3ncccn3)cc2)CCN1CCc1ccccc1 (configuration not stated)	59.6% (active)
O=C(NCC1CCCO1)C1CCN(C2CCN(C(=O)C3CCCCC3)CC2)CC1 (configuration not stated)	-2.22% (inactive)
Cc1cc(C)nc(N2CCC(C(=O)Nc3ccc4c(c3)OCCO4)CC2)n1	-3.98% (inactive)
COc1cc(OC)c(/C=N/NC(=O)c2ccc([N+](=O)[O-])cc2)cc1Br	-7.92% (inactive)
CCOC(=O)C1=C(CC)Nc2ccccc2N=C1NC(=O)c1cccc(S(=O)(=O)N2CCCC2)c1	72% (active)
CSCCC(=O)N1CCCC(CNC(=O)c2ccccc2Cl)C1 (configuration not stated)	-3.88% (inactive)
Cn1c(=O)c2c(ncn2CC(=O)N/N=C/c2cn[nH]c2-c2ccc(F)cc2)n(C)c1=O	-7.31% (inactive)
Cc1ccccc1NCC(=O)N/N=C\c1ccc([N+](=O)[O-])s1	101% (active)
COc1ccccc1-c1nc(SC)n[nH]1	-6.03% (inactive)
COc1ccc2c(c1OC)C(=O)OC2c1c(O)nc(SC)n(-c2ccccc2)c1=O (configuration not stated)	-6.91% (inactive)
Cc1ccccc1C(OCC(O)CN1CCCCC1CCO)c1ccccc1 (configuration not stated)	99.7% (active)
CSc1ccc(/C=N\NC(=O)COc2ccc(Cl)cc2Br)cc1	-9.17% (inactive)
